# Experimental data: PubChem BioAssay
# Inconclusive results are not listed. The list shows a part of the results. Calls of active or inactive are those of the source.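 How the source made its calls, unless noted: active means GFP response above 150% of the DMSO level; inconclusive means fewer than 70 events counted for a yeast strain; inactive means the rest.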
# Legend:
# [1] = target: Regulator of G-protein signaling 16 (Homo sapiens) (UniProt O15492); assay: modulators of RGS–Galpha-o binding, primary screen, biochemical, multiplexed beads, flow cytometry, RGS4/7/8/16/19 (AID 1504); conditions: multiplexed bead flow cytometry, measured here: RGS16 interaction, at 10 µM;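 further: fluorescently labeled Galpha-o bound to GDP with aluminium fluoride binding biotinylated RGS beads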
# [2] = target: Regulator of G-protein signaling 19 (Homo sapiens) (UniProt P49795); assay: as above; conditions: multiplexed bead flow cytometry, measured here: RGS19 interaction, at 10 µM
# [3] = target: Regulator of G-protein signaling 7 (Homo sapiens) (UniProt P49802); assay: as above; conditions: multiplexed bead flow cytometry, measured here: RGS7 interaction, at 10 µM
# [4] = target: Regulator of G-protein signaling 8 (Homo sapiens) (UniProt P57771); assay: as above; conditions: multiplexed bead flow cytometry, measured here: RGS8 interaction, at 10 µM
# [5] = disruption of biotin probe capture by avidin, counter-screen for RGS protein interaction modulators, biochemical, flow cytometry, bead-based (AID 1783;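 active means inhibition above 50%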;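 further: median green fluorescence of gated singlet beads compared with DMSO control wells; 0% = DMSO wells and 100% = complete loss of bead fluorescence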); conditions: streptavidin beads, fluorescein-biotin binding; at 10 µM, stronger effect = higher value
# [6] = target: Guanine nucleotide-binding protein G(o) subunit alpha (Homo sapiens) (UniProt P09471); assay: RGS8-Galphao binding modulators, confirmation, biochemical, multiplexed bead flow cytometry, single concentration (AID 1836; in the data active means binding response below about 72% or above about 130%; inactive means in between;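 further: Galphao activated as GDP AlF4 complex before binding bead RGS8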); conditions: bead-based flow cytometry RGS8-Galphao binding, fluorescence; at 10 µM; actives lie on both sides
# Sequence of Guanine nucleotide-binding protein G(o) subunit alpha (Homo sapiens) (P09471 whole entry, looked up): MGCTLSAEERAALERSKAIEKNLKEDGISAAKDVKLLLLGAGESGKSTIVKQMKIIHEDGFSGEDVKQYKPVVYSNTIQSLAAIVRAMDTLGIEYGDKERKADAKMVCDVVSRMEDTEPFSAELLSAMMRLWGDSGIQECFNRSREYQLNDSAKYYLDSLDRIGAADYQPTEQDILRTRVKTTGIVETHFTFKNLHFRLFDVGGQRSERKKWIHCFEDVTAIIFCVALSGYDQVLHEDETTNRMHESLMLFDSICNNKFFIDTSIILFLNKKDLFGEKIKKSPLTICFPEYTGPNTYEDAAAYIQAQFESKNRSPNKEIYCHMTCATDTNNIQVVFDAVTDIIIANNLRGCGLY
# [7] = target: Guanine nucleotide-binding protein G(o) subunit alpha (Homo sapiens) (UniProt P09471); assay: RGS7-Galphao binding modulators, confirmation, biochemical, multiplexed bead flow cytometry, single concentration (AID 1837; in the data active means response below about 75% or above about 130%; inactive means in between;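 further: fluorescent Galphao activated with GDP and aluminum fluoride binding bead-coupled RGS7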); conditions: bead-based flow cytometry RGS7-Galphao binding; at 10 µM; actives lie on both sides
# [8] = target: Regulator of G-protein signaling 16 (Homo sapiens) + Guanine nucleotide-binding protein G(o) subunit alpha (Homo sapiens) (UniProt O15492+P09471); assay: modulators of RGS16-Galphao protein binding, confirmation, biochemical, single concentration, multiplexed bead flow cytometry (AID 1838; in the data active means response below about 74% or above about 130%; inactive means in between;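 further: Galphao activated as the GDP aluminium fluoride complex binding bead-coupled RGS16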); conditions: bead-based flow cytometry, at 10 µM, actives lie on both sides
# Sequence of Regulator of G-protein signaling 16 (Homo sapiens) + Guanine nucleotide-binding protein G(o) subunit alpha (Homo sapiens) (O15492 whole entry, looked up): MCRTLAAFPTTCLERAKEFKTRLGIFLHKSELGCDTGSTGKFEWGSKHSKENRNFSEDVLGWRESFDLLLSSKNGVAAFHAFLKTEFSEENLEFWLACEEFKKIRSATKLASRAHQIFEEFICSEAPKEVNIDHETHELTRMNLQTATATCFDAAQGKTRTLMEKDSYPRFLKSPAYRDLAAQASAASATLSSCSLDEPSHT
# Sequence of Regulator of G-protein signaling 16 (Homo sapiens) + Guanine nucleotide-binding protein G(o) subunit alpha (Homo sapiens) (P09471 whole entry, looked up): as the sequence (P09471 whole entry, looked up) above
# [9] = target: Guanine nucleotide-binding protein G(o) subunit alpha (Homo sapiens) (UniProt P09471); assay: modulators of RGS4-Galphao protein binding, confirmation, biochemical, single concentration, multiplexed bead flow cytometry (AID 1840; in the data active means binding response below about 74% or above about 130%; inactive means in between); conditions: at 10 µM, actives lie on both sides
# [10] = target: Guanine nucleotide-binding protein G(o) subunit alpha (Homo sapiens) + Regulator of G-protein signaling 19 (Homo sapiens) (UniProt P09471+P49795); assay: regulators of RGS19-Galphao binding, confirmation, biochemical, single point, multiplexed bead flow cytometry (AID 1841; in the data active means response below about 50% or above about 160%; inactive means in between;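 further: 100% = no compound control and 0% = blank background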); conditions: bead-based flow cytometry RGS19-Galphao binding; at 10 µM; actives lie on both sides
# Sequence of Guanine nucleotide-binding protein G(o) subunit alpha (Homo sapiens) + Regulator of G-protein signaling 19 (Homo sapiens) (P09471 whole entry, looked up): as above
# Sequence of Guanine nucleotide-binding protein G(o) subunit alpha (Homo sapiens) + Regulator of G-protein signaling 19 (Homo sapiens) (P49795 whole entry, looked up): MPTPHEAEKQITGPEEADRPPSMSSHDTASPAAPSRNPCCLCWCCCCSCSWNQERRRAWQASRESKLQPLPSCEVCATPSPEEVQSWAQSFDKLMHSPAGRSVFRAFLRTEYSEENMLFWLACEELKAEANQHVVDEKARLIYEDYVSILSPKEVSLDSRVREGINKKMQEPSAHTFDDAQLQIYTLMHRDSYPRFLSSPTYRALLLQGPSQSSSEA
# [11] = yeast TOR pathway RPL19A-GFP modulators, primary screen, cell-based, S. cerevisiae, multiplex flow cytometry (AID 1862; in the data active means percent of DMSO control GFP below about 86%;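 further: lower values mimic rapamycin by blocking the RPL19A rise seen in DMSO cells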); conditions: S. cerevisiae RPL19A-GFP strain, flow cytometry fluorescence, 3 h; at 10 µM; stronger effect = lower value
# [12] = modulators of MEP2-GFP levels in yeast, primary screen, S. cerevisiae, multiplex flow cytometry (AID 1867;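 active means GFP response, as percent of the DMSO control, above the screen-wide mean plus 3 SD, about 139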;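 further: median GFP channel fluorescence of barcode-gated MEP2-GFP cells measured by flow cytometry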); conditions: S. cerevisiae MEP2-GFP strain, 3 h, at 10 µM, stronger effect = higher value, 100% means same as DMSO wells
# [13] = modulators of CIT2-GFP expression in yeast, primary screen, S. cerevisiae, GFP fusion, multiplex flow cytometry (AID 1870;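 active means percent response above a set limit, the screen-wide mean plus 3 SD, cut at about 130% in these data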;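 further: barcoded CIT2-GFP strain pooled with four other GFP strains with rapamycin as positive control; median GFP fluorescence per well over plate mean of DMSO wells so 100% = DMSO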); conditions: 3 h, at 10 µM, stronger effect = higher value
# [14] = modulators of LAP4-GFP expression in yeast, primary screen, S. cerevisiae, multiplex flow cytometry (AID 1873;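 active means GFP signal, as percent of the solvent control, above the screen mean plus 3 SD, about 149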); conditions: 3 h, at 10 µM, stronger effect = higher value
# [15] = modulators of AGP1-GFP expression in yeast TOR pathway, primary screen, cell-based, multiplex flow cytometry, S. cerevisiae (AID 1887;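 active means GFP signal above the screen-wide mean plus 3 SD, that is over about 124.5% of the solvent control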;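 further: AGP1-GFP fusion strain of S. cerevisiae within a five-strain barcoded multiplex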); conditions: 3 h, at 10 µM, stronger effect = higher value
# [16] = RPL19A-GFP modulators, yeast TOR pathway, confirmation, cell-based, S. cerevisiae, flow cytometry, cherry picks, mother/daughter gates (AID 2270;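 active means GFP response below 50% of the DMSO control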); conditions: S. cerevisiae RPL19A-GFP strain, 3 h, at 10 µM, stronger effect = lower value, 100 = same GFP as DMSO wells
# [17] = LAP4-GFP expression modulators in yeast, confirmation, cell-based, cherry picks, flow cytometry, mother/daughter gates (AID 2271;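 active means GFP response above 150% of the DMSO control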;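 further: ratio of sample to DMSO plate mean so 100% equals DMSO level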); conditions: S. cerevisiae LAP4-GFP strain, 3 h, at 10 µM, stronger effect = higher value, 100 means same as DMSO control
# [18] = modulators of MEP2-GFP levels in yeast, confirmation, S. cerevisiae, flow cytometry GFP, cherry picks (AID 2272;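 active means GFP response above 150% of the DMSO control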;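 further: ratio of well signal to plate DMSO mean so 100% equals DMSO level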); conditions: S. cerevisiae MEP2-GFP strain, 3 h, at 10 µM, stronger effect = higher value
# [19] = AGP1-GFP expression modulators, hit retest, confirmation, cell-based, flow cytometry, S. cerevisiae, cherry picks (AID 2273);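 further: median GFP channel fluorescence over the whole cell population gate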; conditions: S. cerevisiae AGP1-GFP strain, 3 h, at 10 µM
# [20] = modulators of CIT2-GFP expression in yeast, confirmation, S. cerevisiae, GFP fusion, cherry picks, mother/daughter gates (AID 2274); conditions: S. cerevisiae CIT2-GFP strain, flow cytometry, 3 h, at 10 µM, stronger effect = higher value
# [21] = inhibitors of CD8+ T cell-vesicle binding, pilot screen, LFA-1/ICAM-1 modulator project, MLPCN validation set, flow cytometry (AID 2523;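 active means response below a set limit, under 55% cells CD8-positive and vesicle-bound, and CD8 cells' 90th-percentile brightness under 279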;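 on vesicle binding response: mean PE anti-B7-1 fluorescence of CD8+ cells relative to row control; 100% = QL9-loaded vesicles with DMSO vehicle in the same plate row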); conditions: 2C mouse CD8+ T cells, at 7 µM, stronger effect = lower value; double positive events: measured here: CD8+/vesicle+ event percentage
# [22] = target: Integrin beta-1 (Homo sapiens) + Integrin alpha-4 (Homo sapiens) (UniProt P13612+P05556); assay: inhibition of HUTS-21 binding to VLA-4, pilot screen, VLA-4 allosteric modulator project, U937 cells, HUTS-21 mAb, flow cytometry, validation set (AID 2674;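 active means inhibition above 50%, about 3 SD of the validation set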;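 further: antibody binding induced by the VLA-4 ligand LDV present at three times its Kd; 0% = LDV ligand with antibody and no compound and 100% = antibody without LDV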); conditions: HUTS-21 LIBS mAb binding, at 6.7 µM, stronger effect = higher value, binding induced by LDV ligand
# [23] = superoxide lowering in aged yeast cells, pilot screen, validation compound set (AID 2706;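 active means superoxide response below 65% of plate, a cut near 3 SD across the whole screen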;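 further: yeast exposed to compound for one week at 30 degrees C before staining; 100% = mean of all compound wells on the same plate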); conditions: S. cerevisiae aging, superoxide DHE fluorescence; at 10 µM; stronger effect = lower value
# [24] = target: Beta-adrenergic receptor kinase 1 (Homo sapiens) (UniProt P25098); assay: GRK2 binders displacing RNA aptamer, biochemical, validation, human GRK2, bead flow cytometry (AID 488806;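 active means aptamer binding inhibition above 30%, about 3 SD of noise from non-fluorescent compounds; inactive means inhibition at or below 30%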); conditions: bead-bound GRK2, FAM-aptamer displacement, at 10 µM, stronger effect = higher value
# Sequence of Beta-adrenergic receptor kinase 1 (Homo sapiens) (P25098 whole entry, looked up): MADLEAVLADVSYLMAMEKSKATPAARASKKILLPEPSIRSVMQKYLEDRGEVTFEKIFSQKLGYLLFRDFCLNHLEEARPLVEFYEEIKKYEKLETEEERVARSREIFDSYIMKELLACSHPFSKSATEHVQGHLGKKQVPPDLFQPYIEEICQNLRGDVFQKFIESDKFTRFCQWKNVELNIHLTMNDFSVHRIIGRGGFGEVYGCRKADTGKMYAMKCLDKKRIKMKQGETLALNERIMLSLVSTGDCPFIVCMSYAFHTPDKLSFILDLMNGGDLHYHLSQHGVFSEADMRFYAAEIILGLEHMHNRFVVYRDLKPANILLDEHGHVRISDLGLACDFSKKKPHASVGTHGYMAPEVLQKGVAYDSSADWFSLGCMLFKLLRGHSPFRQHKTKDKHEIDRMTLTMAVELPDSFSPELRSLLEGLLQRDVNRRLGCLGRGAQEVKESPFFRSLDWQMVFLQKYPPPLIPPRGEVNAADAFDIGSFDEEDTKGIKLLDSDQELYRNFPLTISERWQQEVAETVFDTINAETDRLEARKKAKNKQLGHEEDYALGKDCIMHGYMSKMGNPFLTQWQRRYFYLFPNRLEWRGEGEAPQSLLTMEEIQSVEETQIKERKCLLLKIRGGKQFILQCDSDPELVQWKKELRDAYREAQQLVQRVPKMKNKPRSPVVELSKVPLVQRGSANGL
# [25] = target: Beta-2 adrenergic receptor (Homo sapiens) (UniProt P07550); assay: beta2AR agonists driving receptor internalization, pilot screen, cell-based, FAP fluorogen, flow cytometry, validation set (AID 504459;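 active means percent response above 42, roughly 3 SD of non-fluorescent test compounds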;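 further: agonist-driven loss of surface beta2AR via internalization measured by FAP dye flow cytometry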); conditions: Am2.2-beta2AR cells, FAP surface receptor flow cytometry; at 10 µM; stronger effect = higher value
# Sequence of Beta-2 adrenergic receptor (Homo sapiens) (P07550 whole entry, looked up): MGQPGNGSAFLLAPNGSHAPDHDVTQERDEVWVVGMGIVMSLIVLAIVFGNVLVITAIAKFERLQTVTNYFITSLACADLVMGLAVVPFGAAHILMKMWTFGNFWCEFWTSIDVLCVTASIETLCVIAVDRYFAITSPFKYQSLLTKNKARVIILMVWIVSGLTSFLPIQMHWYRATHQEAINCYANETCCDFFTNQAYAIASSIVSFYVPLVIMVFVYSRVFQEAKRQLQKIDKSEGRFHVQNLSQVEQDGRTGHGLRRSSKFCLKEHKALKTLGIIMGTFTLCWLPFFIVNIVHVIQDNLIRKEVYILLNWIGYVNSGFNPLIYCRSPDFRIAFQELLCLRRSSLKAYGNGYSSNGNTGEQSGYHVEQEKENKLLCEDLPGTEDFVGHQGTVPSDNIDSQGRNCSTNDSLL
# [26] = target: AP-2 complex subunit beta (Homo sapiens) (UniProt P63010); assay: inhibitors of arrestin peptide binding to AP2, pilot screen, biochemical, validation set, GST-AP2 beads, flow cytometry (AID 504541;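 active means inhibition above 54%, about 3 SD of non-fluorescent compounds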;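 further: AP2 carries R879A mutation and is captured from E. coli lysate; bead-bound FITC arrestin peptide fluorescence measuring arrestin peptide binding to AP2; 0% = DMSO wells and 100% = excess unlabeled arrestin peptide control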); conditions: FITC arrestin peptide, at 10 µM, stronger effect = higher value, AP2 beta2 appendage fragment, R879A mutant
# Sequence of AP-2 complex subunit beta (Homo sapiens) (P63010 whole entry, looked up, the tested form may be a part, one chain of several): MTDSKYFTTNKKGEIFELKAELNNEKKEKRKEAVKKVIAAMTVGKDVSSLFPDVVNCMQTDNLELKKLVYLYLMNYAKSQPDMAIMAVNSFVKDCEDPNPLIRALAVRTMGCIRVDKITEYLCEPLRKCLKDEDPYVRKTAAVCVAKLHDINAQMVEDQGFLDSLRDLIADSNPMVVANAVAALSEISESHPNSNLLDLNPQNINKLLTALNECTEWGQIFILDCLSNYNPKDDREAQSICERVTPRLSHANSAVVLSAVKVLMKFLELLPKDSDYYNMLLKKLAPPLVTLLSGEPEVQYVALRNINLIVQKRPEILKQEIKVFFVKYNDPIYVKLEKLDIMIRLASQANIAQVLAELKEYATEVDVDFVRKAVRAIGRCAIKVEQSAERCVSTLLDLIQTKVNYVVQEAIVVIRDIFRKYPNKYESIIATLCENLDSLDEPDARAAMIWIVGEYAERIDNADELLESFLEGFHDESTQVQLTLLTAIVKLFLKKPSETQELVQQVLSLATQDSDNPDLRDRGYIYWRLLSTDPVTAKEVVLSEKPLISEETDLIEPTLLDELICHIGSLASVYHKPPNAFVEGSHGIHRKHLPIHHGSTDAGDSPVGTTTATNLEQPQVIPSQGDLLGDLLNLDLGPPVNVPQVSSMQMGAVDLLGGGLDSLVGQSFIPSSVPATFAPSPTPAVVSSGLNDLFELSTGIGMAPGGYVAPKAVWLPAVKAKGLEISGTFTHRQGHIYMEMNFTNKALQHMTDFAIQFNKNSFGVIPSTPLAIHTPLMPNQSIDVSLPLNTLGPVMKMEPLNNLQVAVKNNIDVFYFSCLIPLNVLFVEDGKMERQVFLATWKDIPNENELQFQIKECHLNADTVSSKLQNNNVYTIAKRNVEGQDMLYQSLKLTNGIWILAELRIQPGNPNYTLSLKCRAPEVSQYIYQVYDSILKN
# [27] = yeast V-ATPase proton transport modulators, S. cerevisiae, pHLuorin, HTS validation (AID 504600; in the data active means response above about 15%;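 further: plate controls were DMSO for no effect and reference compound for full effect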); conditions: S. cerevisiae pHLuorin cytosolic pH, at 10 µM, stronger effect = higher value
# [28] = system: anti-desmoglein-3 scFv antibody binding to human DSG3; assay: inhibitors of anti-DSG3 scFv binding to DSG3, pilot screen, biochemical, validation compound set, bead-based, flow cytometry (AID 588368;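 active means binding below the plate cutoff, the plate median minus 3 SD, with a reading above zero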;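 further: signal is the median channel fluorescence of bead-bound GFP antibody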); conditions: Protein G beads, DSG3-Fc, scFv-GFP binding, at 10 µM, stronger effect = lower value
# [29] = inhibitors of fungal efflux pumps CDR1, CDR2, MDR1, pilot screen, validation compound set, multiplex, phenotypic (AID 588506;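 active means efflux inhibition above 0.42, the validation set average plus 4 SD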;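 further: Nile Red retained in cells so higher fluorescence means more efflux inhibition; 0 = negative control wells and 1 = enniatin B 25 µM full block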); conditions: S. cerevisiae pump-expressing triplex, Nile Red efflux flow cytometry; at 10 µM; stronger effect = higher value; the pumps come from Candida albicans
# [30] = target: ATP-binding cassette sub-family B member 6 (Homo sapiens) (UniProt Q9NP58); assay: ABCB6 transporter inhibitors, pilot screen, K562-ABCB6 cells, flow cytometry, validation set (AID 588550;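 active means inhibition above the screen-wide mean plus 3 SD, about 51%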;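 further: 0% = DMSO wells and 100% = benzethonium chloride 70 µM positive control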); conditions: K562-ABCB6 porphyrin accumulation, 1 h, at 10 µM, stronger effect = higher value
# Sequence of ATP-binding cassette sub-family B member 6 (Homo sapiens) (Q9NP58 whole entry, looked up): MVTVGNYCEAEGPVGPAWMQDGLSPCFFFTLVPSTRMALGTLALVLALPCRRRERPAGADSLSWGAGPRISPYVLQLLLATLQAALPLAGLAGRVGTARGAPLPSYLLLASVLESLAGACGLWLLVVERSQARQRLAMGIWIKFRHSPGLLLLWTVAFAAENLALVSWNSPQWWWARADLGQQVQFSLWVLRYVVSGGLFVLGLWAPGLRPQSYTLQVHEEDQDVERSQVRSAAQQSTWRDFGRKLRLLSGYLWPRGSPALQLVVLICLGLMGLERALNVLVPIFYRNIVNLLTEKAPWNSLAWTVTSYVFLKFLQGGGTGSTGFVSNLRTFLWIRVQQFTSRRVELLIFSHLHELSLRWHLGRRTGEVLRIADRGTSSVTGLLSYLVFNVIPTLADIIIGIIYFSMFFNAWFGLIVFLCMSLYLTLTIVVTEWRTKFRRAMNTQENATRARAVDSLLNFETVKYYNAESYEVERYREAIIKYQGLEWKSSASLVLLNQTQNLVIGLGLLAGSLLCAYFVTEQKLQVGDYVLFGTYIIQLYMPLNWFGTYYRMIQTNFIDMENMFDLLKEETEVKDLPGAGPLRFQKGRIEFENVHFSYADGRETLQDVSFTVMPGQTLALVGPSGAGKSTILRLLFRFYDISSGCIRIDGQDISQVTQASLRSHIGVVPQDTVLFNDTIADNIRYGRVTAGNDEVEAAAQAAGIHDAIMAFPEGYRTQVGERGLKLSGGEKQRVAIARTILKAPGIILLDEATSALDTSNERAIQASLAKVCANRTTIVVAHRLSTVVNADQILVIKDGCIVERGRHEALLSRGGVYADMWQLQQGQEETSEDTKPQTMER
# [31] = promoters of myeloid differentiation in arrested cells, primary screen, cell-based, GFP/MAC1 double positive, flow cytometry, validation set (AID 588685;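 active means differentiation response of at least 50%, scaled between solvent and reference control, from cells with both markers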;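 further: compound exposure lasts four days before antibody staining and flow analysis; 0% = DMSO wells and 100% = 5 µM fulvestrant positive control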); conditions: ER-HoxA9 marrow cells, stronger effect = higher value, normalized: vehicle 0, fulvestrant 100
# [32] = measured here: daughter cell gate
# [33] = measured here: mother cell gate
structure (smiles),measurement,setting,value
CCCC1C(c2ccccc2)C(C#N)(C#N)C2(C#N)CC1(N)NC2=O (stereo not drawn),RGS16–Galpha-o binding response,[1],178%
same,RGS19–Galpha-o binding response,[2],474%
same,RGS7–Galpha-o binding response,[3],152%
same,RGS8–Galpha-o binding response,[4],116%
same,inhibition,[5],0.8% (inactive)
same,binding response (% of control),[6],103% (inactive)
same,response (percent of control binding),[7],105% (inactive)
same,response (% of control binding),[8],102% (inactive)
same,binding response (% of control),[9],103% (inactive)
same,response (percent of control binding),[10],105% (inactive)
CC(=O)c1ccc(CCCCCCCCCC(=O)O)s1,percent of DMSO control GFP,[11],98.6% (inactive)
same,GFP response vs DMSO,[12],97.4% (inactive)
same,percent response of DMSO control,[13],66.4% (inactive)
same,GFP response vs DMSO,[14],174% (active)
same,"GFP response, % of DMSO",[15],86.2% (inactive)
same,GFP response vs DMSO,[16],99% (inactive)
same,GFP response vs DMSO,[16]; [32],96.7%
same,GFP response vs DMSO,[16]; [33],98.5%
same,GFP response relative to DMSO,[17],108% (inactive)
same,GFP response relative to DMSO,[17]; measured here: daughter cell gate response,111%
same,GFP response relative to DMSO,[17]; measured here: mother cell gate response,113%
same,GFP response vs DMSO,[18],100% (inactive)
same,"GFP response, % of DMSO",[19],95.2% (inactive)
same,"GFP response, % of DMSO",[20],99.1% (inactive)
same,"GFP response, % of DMSO",[20]; [32],93.2%
same,"GFP response, % of DMSO",[20]; [33],101%
same,double positive events,[21],60%
same,vesicle binding response,[21],207% (inactive)
same,inhibition,[22],13.2% (inactive)
same,superoxide response (% of plate),[23],117% (inactive)
same,aptamer binding inhibition,[24],-5% (inactive)
same,response,[25],23.9% (inactive)
same,inhibition,[26],26.2% (inactive)
same,response,[27],-3% (inactive)
same,binding (% of control),[28],99.3% (inactive)
same,efflux inhibition (fraction of control),[29],0.01 (inactive)
same,inhibition,[30],-2% (inactive)
same,differentiation response,[31],66.4% (active)
